# Measurements taken from PubChem BioAssay AID651815 (National Center for Advancing Translational Sciences (NCATS), 2012).
# Out of some 2,100 compounds screened, about 1,100 (52%) were called active. Not shown: some 29% with an inconclusive outcome. The call rests on the fitted dose curve; in most records, active means well fitted inhibition curve with a large enough effect; inconclusive means small, poorly fitted or top-dose-only effect; inactive means no such curve, though single readings can be large or run the other way. So high a share suggests a set chosen from earlier hits. This is one part of the list.
# Target: DNA dC->dU-editing enzyme APOBEC-3F (Homo sapiens) (UniProt Q8IUX4)
# Assay: qHTS for inhibitors of Vif-A3F interactions: Cherry picks counterscreen; further: nearly all actives have a fitted effect of over 65% in size
# Conditions: HeLa A3F-eYFP/Vif cells, eYFP fluorescence, 24 h; series mostly up to 46.1 µM; activity, negative = inhibitor: at the top concentration
# In short: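 Rescue of Vif-driven A3F-eYFP degradation read as cellular eYFP fluorescence after 24 h compound exposure (several concentrations) in stable HeLa cells; MG132 (2 mM stock) as positive control.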
# On the % scale 0 is the no-effect control and ±100 the full control effect; potency means the concentration at half of the fitted maximal effect.
# Chain of DNA dC->dU-editing enzyme APOBEC-3F (Homo sapiens) (Q8IUX4 whole entry, looked up): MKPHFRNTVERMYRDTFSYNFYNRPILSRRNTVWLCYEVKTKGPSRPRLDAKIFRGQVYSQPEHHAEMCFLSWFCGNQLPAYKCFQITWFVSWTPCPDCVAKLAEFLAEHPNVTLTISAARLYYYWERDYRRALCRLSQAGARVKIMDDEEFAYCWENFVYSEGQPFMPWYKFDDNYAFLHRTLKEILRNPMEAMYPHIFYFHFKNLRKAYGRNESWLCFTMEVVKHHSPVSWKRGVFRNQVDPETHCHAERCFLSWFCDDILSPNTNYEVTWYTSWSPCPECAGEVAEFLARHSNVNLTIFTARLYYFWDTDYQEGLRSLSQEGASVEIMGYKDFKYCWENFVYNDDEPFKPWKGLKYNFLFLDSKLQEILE
Structure (SMILES),Potency,"activity, negative = inhibitor"
CC(C)(C)n1ncc2c(=O)n(CC(=O)NCc3ccc(F)cc3)cnc21,14 µM (active),–
Cc1cc(NC(=O)NC(=O)c2ccccc2NC(=O)C(C)N)ccc1Oc1ncc(Br)cn1 (configuration not stated),3.14 µM (active),–
Cc1cc(N/N=C/c2ccc([N+](=O)[O-])o2)nc2ccccc12,20.6 µM (active),–
O=C(N/N=C/c1ccc(-c2ccc([N+](=O)[O-])cc2)o1)[C@H]1C[C@@H]1c1ccccc1,–,-1.57% (inactive)
O=C(N/N=C/c1ccco1)c1cc(-c2ccncc2)nc2ccccc12,6.27 µM (active),–
COc1ccc(C(=O)c2sc3nc4c(c(C(F)(F)F)c3c2N)CN(C(C)=O)CC4)cc1OC,23.1 µM (active),–
CCOC(=O)/C(C#N)=C\C=C1C=CN(C)C=C1,–,23.1% (inactive)
Cc1cc(NC(=O)/C(C#N)=C/c2ccc(-c3ccc(SC(F)F)cc3)o2)n(-c2ccccc2)n1,7.31 µM (active),–
Cc1ccc2c(c1C)NC(=O)CC(c1ccccc1O)=N2,–,6.28% (inactive)
COc1ccccc1NS(=O)(=O)c1cc([N+](=O)[O-])ccc1N/N=C/c1sc(N2CCOCC2)nc1-c1ccccc1,1.46 µM (active),–
COc1cc2c3nnc(-c4ccc(F)cc4)c-3cn(Cc3ccc(C)cc3)c2cc1OC,15.8 µM (active),–
CC[n+]1ccc(/C=C/c2c[nH]c3ccccc23)cc1,1.84 µM (active),–
Cc1cc(NC(=O)Nc2nnc(N(C)Cc3ccccc3)s2)ccc1Br,–,0.433% (inactive)
O=Cc1s/c(=N\S(=O)(=O)c2ccccc2)n(CCCCl)c1Cl,5.8 µM (active),–
CN1C(=O)/C(=C\c2ccc(N(C)C)cc2)OC1=S,1.98 µM (active),–
Fc1ccc(-c2cnn3c(-c4cccs4)ccnc23)cc1,15.8 µM (active),–
O=S(=O)([N-]c1nc2ccccc2nc1-[n+]1ccc(-c2ccncc2)cc1)c1ccccc1,18.4 µM (active),–
CN(C)c1ccc(/C=C2\Oc3ccc(C#Cc4cccc(N)c4)cc3C2=O)cc1,15.8 µM (active),–
O=c1[nH]cnc2n[nH]nc12,10.3 µM (active),–
Cc1ccc2[nH]c(C)c(/C=C/c3cc[n+](C)cc3)c2c1,1.77 µM (active),–
Cc1ccc(C=Nc2ccccc2C(N)=O)s1,3.96 µM (active),–
N#C/C(=C\c1ccc(N2CCOCC2)o1)C(=O)NC1CCCCC1,14 µM (active),–
CCOc1ccc(Cn2c3ccc(OC)cc3c3nc4ccccc4nc32)cc1,18.4 µM (active),–
N#Cc1cccc(NC(=O)CSc2ccc3c4c(cccc24)C(=O)c2ccccc2-3)c1,11.6 µM (active),–
COc1cc2c(cc1OC)C(C)N(C(=O)c1cc(Cl)nc(Cl)c1)CC2 (configuration not stated),–,-61.7% [at 36.9 µM] (inactive)

Structure (SMILES),Potency,"activity, negative = inhibitor"
COc1cc(OC)cc(C(=O)N/N=C/c2ccc(OC)c(COc3ccc4ccccc4c3)c2)c1,12.5 µM (active),–
CCOC(=O)N1CCN(/C=C(\C#N)c2nc3ccccc3s2)CC1,18.4 µM (active),–
COc1ccc(N2C(=O)CC(Sc3nc(C)c4c(n3)CCCC4)C2=O)cc1 (configuration not stated),15.8 µM (active),–
O=C1c2cccc3c(N4CCCCC4)ccc(c23)C(=O)N1c1cccc(O)c1,3.66 µM (active),–
COc1ccc(COc2cc(-c3cccc(OC)c3)nc3ccc(NC(=O)c4ccc(OC)cc4)cc23)cc1,6.27 µM (active),–
N#Cc1ccc(-c2cccnc2)nc1SCC(=O)c1ccccc1,2.91 µM (active),–
O=C1C=C(Nc2ccc(Cl)cc2Cl)CC(c2ccco2)C1 (configuration not stated),4.98 µM (active),–
O=C(NCc1ccc2c(c1)OCO2)c1cc([N+](=O)[O-])ccc1N1CCCCC1,1.58 µM (active),–
CNC(=O)C(Sc1nc(C)nc2c1oc1ccccc12)C(C)=O (configuration not stated),–,-17.5% [at 36.9 µM] (inactive)
CCOC(=O)c1c(-c2ccc(OC)cc2)csc1/N=C/C1C(=O)CCCC1=O,–,-17.2% (inactive)
COc1ccc2[nH]c3c(c2c1)CCNC3c1ccc([N+](=O)[O-])o1 (configuration not stated),18.4 µM (active),–
c1ccc(N=NC2=NN(c3ccccc3)CS2)cc1,–,0.0565% (inactive)
Cc1ccc(CSc2nc(-c3ccc(C(C)(C)C)cc3)nc3cc(=O)[nH]n23)cc1,–,-3.11% (inactive)
Cc1cc(NC(=O)/C(C#N)=C\c2ccc(-c3ccc(SC(F)F)cc3)o2)n(-c2ccccc2)n1,8.2 µM (active),–
CCOc1cc(C#N)c(NC(=O)c2cccnc2)cc1OCC,3.53 µM (active),–
Cc1ccc(Cn2nnc3c(=O)n(CC(=O)NCc4ccccc4)cnc32)cc1,14 µM (active),–
N#Cc1sc2nc(-c3cccs3)cc(-c3ccc(Cl)cc3)c2c1N,12.5 µM (active),–
COc1cccc(/C(O)=C/c2nc3ccc(C(=O)NCCc4cccc(C)c4)cc3[nH]c2=O)c1,16.4 µM (active),–
Cc1cc2nc(SCCOC(=O)Nc3cccc(Cl)c3)nc(C)c2cc1C,–,-6.26% (inactive)
COc1ccc2c(n1)Sc1nc3ccccc3nc1N2,3.26 µM (active),–
NNC(=O)c1cc2sccc2s1,–,-6.41% [at 36.9 µM] (inactive)
Cc1cc(C)n(-c2nnc3n2N=C(c2c[nH]c4ccccc24)CS3)n1,12.5 µM (active),–
COc1cc(OC)cc(C(=O)Nc2ccc(N3CCN(C(=O)c4cccs4)CC3)cc2)c1,7.9 µM (active),–
COc1cc2ccccc2cc1C(=O)N/N=C/c1cccs1,1.77 µM (active),–
COC(=O)c1c(-c2cccnc2)csc1NC(=O)c1ccc2c(c1)OCO2,–,-20.7% (inactive)

Structure (SMILES),Potency,"activity, negative = inhibitor"
CCCN(CCC)c1ccc(/C=C/c2ccnc3ccccc23)cc1,20.6 µM (active),–
CC(=O)c1cc(NC(=O)c2ccc(Cl)cc2)c(=O)oc1/C=C/N(C)C,6.27 µM (active),–
CCCCCCc1cc2cc(-c3nnc(-c4ccccc4OC)o3)c(=O)oc2cc1O,1.98 µM (active),–
C=C(C(=O)c1ccccc1)C(C(=C)C(=O)c1ccccc1)c1ccc(OC)cc1,3.96 µM (active),–
O=C(N/N=C/c1ccc2c(c1)OCO2)c1cc(-c2ccncc2)nc2ccccc12,6.27 µM (active),–
Cc1cccc(C)c1OCCNC(=O)C(=O)NCc1ccco1,2.8 µM (active),–
COc1ccc(C(=O)NC2CCCc3ccccc32)cc1[N+](=O)[O-] (configuration not stated),8.86 µM (active),–
Cc1ccc(NC(=O)C(=Cc2ccc(C(=O)O)cc2)C(=O)Nc2ccc(C)cc2C)c(C)c1,3.53 µM (active),–
O=C(NC(=S)Nc1ccccc1N1CCCCC1)c1ccccc1,–,-14.4% (inactive)
C=CCN1C(=O)c2ccc(C(=O)N(CC(C)C)c3c(N)n(CCCC)c(=O)[nH]c3=O)cc2C1=O,–,-17.4% [at 36.9 µM] (inactive)
O=C(Nc1ccc([N+](=O)[O-])cc1)C(Cc1ccccc1)N1C(=O)c2cccc3cccc(c23)C1=O (configuration not stated),15.8 µM (active),–
Cc1nc2cc(NC(=O)CSc3nc4c(C)cccc4cc3C#N)ccc2s1,13 µM (active),–
O=C1/C(=C/c2c[nH]c3ccccc23)CCC/C1=C\c1c[nH]c2ccccc12,23.1 µM (active),–
C=CCN1C(=O)/C(=C2/Sc3ccc(OC)cc3N2CC)SC1=S,13 µM (active),–
O=C(c1ccccc1)c1c2c(cc3sc4ccccc4[n+]13)-c1cccc3cccc-2c13,17.7 µM (active),–
O=C1CC(c2cc(Br)ccc2F)c2cc3c(cc2N1)CCC3 (configuration not stated),1.12 µM (active),–
CCCCN1C(=O)/C(=C2/Sc3ccccc3N2C)S/C1=N\c1ncn[nH]1,20.6 µM (active),–
Cc1ccc(F)c(S(=O)(=O)NC(=O)C2(C)CCN2C(=O)Cc2ccc(Cl)cc2Cl)c1 (configuration not stated),–,-5.01% [at 36.9 µM] (inactive)
O=C(O)c1ccccc1N/N=C/c1c(Sc2nnnn2-c2ccccc2)nc2ccccn2c1=O,–,31.2% [at 36.9 µM] (inactive)
COc1ccc2nc(N3C(=O)/C(=C/c4ccccc4)NC3=S)sc2c1,13 µM (active),–
CCNc1ccc(Br)cc(C(=O)/C=C/c2ccc3c(c2)OCO3)c1=O,18.4 µM (active),–
COC(=O)c1cc(Nc2nc3ccccc3nc2NS(=O)(=O)c2ccc(C)cc2)ccc1Cl,18.4 µM (active),–
COCCNC(=S)NN=C1CCCCCC1,–,0.562% (inactive)
COc1ccccc1-c1cc(C(=O)NN)[nH]n1,–,-2.26% [at 36.9 µM] (inactive)
CCN1C(=S)SC(=O)C1=C1C=C(C)N(Cc2ccco2)C(C)=C1,15.8 µM (active),–

Structure (SMILES),Potency,"activity, negative = inhibitor"
O=C(Cn1cnc2c(cnn2-c2ccc(F)cc2)c1=O)NCc1ccco1,9.94 µM (active),–
CC(NC(=S)Nc1cccc(C(F)(F)F)c1)C(C)(C)C (configuration not stated),–,-9.15% (inactive)
Cc1ccc(C)c(Nc2nn3c(=O)c4ccc(C(=O)NCc5cccs5)cc4nc3s2)c1,20.6 µM (active),–
CCN1/C(=C/c2cc[n+](C)cc2)C=Cc2cc(C)ccc21,18.4 µM (active),–
Cc1cccc(/C=C/C(=O)c2ccc([N+](=O)[O-])o2)c1,4.98 µM (active),–
CCN(CC)c1ccc2cc(C(N)=O)c(=N)oc2c1,–,37.6% (inactive)
CCc1sc(-c2cc3ccc(O)cc3oc2=O)nc1-c1ccc(C)cc1,–,37.3% (inactive)
CCOC(=O)/C=c1\s/c(=C\c2c(OC)ccc3ccccc23)c(=O)n1CC(=O)NCC1CCCO1 (configuration not stated),4.61 µM (active),–
CCCn1nnc(NC(=S)NC(=O)c2ccccc2OC)n1,–,1.76% (inactive)
COc1cc(-c2noc(C)c2C#Cc2ccc(N)cc2)cc(OC)c1OC,0.994 µM (active),–
CC[n+]1ccccc1/C=C/c1ccc(N(C)C)cc1,23.1 µM (active),–
Cc1cc(N(C)C)c(C)cc1/C=C/c1ccnc2ccccc12,8.2 µM (active),–
CC(=O)Nc1ccc(S(=O)(=O)Nc2nc3ccccc3nc2Sc2nncn2C)cc1,16.4 µM (active),–
O=[N+]([O-])c1cc(Cl)c2cccnc2c1O,–,4.37% (inactive)
N#CCC(=O)N/N=C/c1ccc(N2N=C(c3ccccc3)CC2c2ccccc2)cc1 (configuration not stated),16.4 µM (active),–
Cc1[nH]c2ccccc2c1/C=C/c1ccc2ccccc2n1,18.4 µM (active),–
O=[N+]([O-])c1ccc(N/N=C/c2c[nH]c3ccccc23)c(S(=O)(=O)Nc2ccc(Cl)cc2)c1,18.4 µM (active),–
CN1CCN(c2nc3ccccc3nc2NS(=O)(=O)c2ccc(Br)cc2)CC1,18.4 µM (active),–
Cc1c(N=C2N=C(NC(=O)c3cccs3)c3ccccc32)c(=O)n(-c2ccccc2)n1C,14 µM (active),–
c1ccc(-c2nccc(-c3ccc4c(c3)OCO4)n2)cc1,5.59 µM (active),–
CN(C)c1ccc(/C=C/c2ccnc3cc(Cl)ccc23)cc1,2.91 µM (active),–
Cc1ccc(/C=N/NC(=O)c2ccc3ccccc3c2)s1,2.23 µM (active),–
